# Measured values: the supplement of paper PMC11417369
# Over roughly 25,000 sequences, “ln(normalized median fluorescence intensity)” has its median near 9.7; the highest 2% begin near 11. The sample as a whole holds a higher share of the highest values than the screen did.
# Tested on: PfAP2-HC AP2 domain (GST-tagged)
# Assay: gcPBM binding intensity (ln(normalized median fluorescence intensity)); higher = stronger DNA binding
# In short: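 Binding of GST-tagged P. falciparum DNA-binding domains, expressed in E. coli and used at about 25 μg on average, was carried out for 1 h in 1× PBS containing 1% milk, 0.2 mg/ml BSA, 0.5% salmon testes DNA and 0.03% Triton X-100. The target was an Agilent 4 × 180k array of primer-extended double-stranded 36-bp intergenic genomic probes plus negative controls, read with Alexa488 anti-GST antibody at 488 nm. Binding intensity is the highest Masliner-normalised natural-log median intensity across replicate spots of either probe orientation.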
row,Sequence,gcPBM binding intensity (ln)
1,TATTTTTTTCTTACTACACACATATATATGCTTTCC [CACACA_site4058],10
2,TAATTTTTGAAACACACACACATATATATATATATA [CACACA_site94],10.5
3,ACATAATTAACAAATACACACACACCCACCCACAAA [CACACA_site8069],10.7
4,AATACAATTTATAACACACACACAAGAATACCTATA [CACACA_site6705],11.1
5,TTTTTTCTTTTTATGTGTACTTATTTTATTTAATAA [XGTACX_site1080],9.76
6,TATATTCTTTTAAACAGTACACACACACATATATAT [XGTACX_site1701],11.1
7,ATAAAACAAAAATATAAACACACATACATTGGTTTT [CACACA_site8809],10.1
8,TTACTCAAACAAACAAAAAAAAAAAAAAAAAAAAAA [TGCATGCA_negctrl_site457],8.89
9,TATTTATATGGACACACACACATATAAATAAATAAA [CACACA_site6346],10.2
10,AAAAATAATGCACATATATATAATATGTATATGTAT [CACACA_negctrl_site443],9.75
11,TATTCCCCCCAACACACACACACACCGACATACCAC [CACACA_site8723],11.5
12,ATAAGCATCTTTTGTGTGCACATAACAAAAAAAAAA,9.85
13,ATATATATAAAACACACACACAAAAAAAATAAAGAC [CACACA_site117],11.2
14,ACAAAAAAAAAAAAAAAAAAAAAAAAAAAATAATAA [CACACA_negctrl_site1640],9.18
15,AAAAAACACAGACATACACACAAAAAGGTTATAAAT [CACACA_site4222],10.2
16,AACACGCGCGGACACACACACACACCCACATATATA [CACACA_site5252],11.3
17,AAATGAATAAAATTTATTTATAAAAGAAAAATCACA [GTGCAC_negctrl_site225],9.57
18,TATTATTTATATGATACACACGTACATATACACATA [CACACA_site9275],9.86
19,TTCAATTTTTTATGAACACACAAAAAAAAAAAAAAA [CACACA_site2533],9.23
20,TATTATATTTATTTATGTACACATATACTTAAATAA [XGTACX_site1355],9.69
21,AAAATGAACAAACACACACACATATATATATATATA [CACACA_site2403],11.2
22,TATAGAAGCGTTCACACACACACATACATACCCATA [CACACA_site4915],11.1
23,TATATAATATATATGACACACATATTTATATAAATA [CACACA_site4054],9.57
24,TTTTAATTAAGACACACACACACATATAAATATGTA [CACACA_site7144],11

row,Sequence,gcPBM binding intensity (ln)
1,AAAAAAAAAAAATTCACACACATATAAAAAATTAAG [CACACA_site728],10
2,CACAAACAAAAACACACACACACACCGACAAAAATG [CACACA_site5362],10.6
3,CATATACAGAAACACACACACACATAAATAAATATA [CACACA_site1343],11
4,ATATATATTTATAATCGTACGTACCTAACAATACAA [XGTACX_site4510],9.62
5,TTTCTTTTTTCTGTTATTATTATAAAACGATATTTA [TGCATGCA_negctrl_site167],9.58
6,AGCACCCACCAACACACACACACACCCACCCACCCA [CACACA_site8011],11.2
7,TATTAGATATAATATATACACACCAACGAACGAAGA [CACACA_site1134],10.1
8,TATAGATACATATACACACACACACCGACATATATA [CACACA_site9138],10.8
9,TTTTTATTTATTAATACACACACACCCACCCACAAA [CACACA_site7965],10.4
10,AAAATTTAATATAATGCACACATAAAAAAAAATTCA [CACACA_site8640],9.77
11,AAATATGTCAAATATACACACATAATAAATATAATA [CACACA_site2310],9.99
12,ATTAAAATATAAGTCACACATATATATATATATATA [CACACA_site6145],9.51
13,TTTTTGTTATATAAAGTGCAGTGACAAGCAGTTTAA,9.56
14,ACATATCTATCGTTTTTAATTGTATATTATTATAAC [TGCATGCA_negctrl_site144],9.76
15,ATTATTTAAAAAAAATGTACATAATAAATATGAACG [XGTACX_site4010],9.58
16,ACCATACATACATACACACACACACGCATATTTATA [CACACA_site7386],11.2
17,TTAAGCCGCAATATGGGTACATAGGAAGAAGGGGAA [XGTACX_site8397],9.56
18,TCCAAATGTTTGCGTTGTACTCTTTTTTTAAAACTA [XGTACX_site5148],9.73
19,TATTAATTAAACCATACACACATAATTTTTTTATAA [CACACA_site843],9.85
20,TATACACCCAGACACACACACACACCCAAAAAAAAA [CACACA_site497],10.9
21,AAAAAAAAAAAACACACACACACATACCCATACATA [CACACA_site5575],11.3
22,AAAAAACACAGACACACACACATATACATACATACA [CACACA_site2666],10.7
23,ATACTAAAGAAACACACACACATATATATATAGAAT [CACACA_site100],10.9
24,TTTGTAAGTCTTTGTTGTACTCAATAGAATGAAGAA [XGTACX_site8930],9.45
